Screening results deposited in PubChem BioAssay by Sanford-Burnham Center for Chemical Genomics.
NALP1 yeast inh: blocks the NALP1 inflammasome reconstituted in yeast; S. cerevisiae NALP1/ASC/caspase-1 growth, X-gal OD620, 72 h; inhibition, % at 10 µM; hit rate 0.61% among 280,000; AID 2071; in the data active means inhibition mostly above about 24%, no sharp cut-off; inactive means mostly below about 32%
tim10-1 inh: tim10-1 yeast growth inhibition | S. cerevisiae tim10-1 ts strain growth, BacTiter-Glo, 24 h | inhibition, % at 20 µM | hit rate 2.2% among 330,000;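 active means inhibition of at least 40%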;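 further: mutant grown at 25 °C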
tim23-1 inh: growth inhibitors of tim23-1 mutant yeast; hit rate 1.3% among 330,000; S. cerevisiae tim23-1 growth, BacTiter-Glo luminescence, 24 h; inhibition, % at 20 µM; AID 463212;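 active means growth inhibition of the mutant yeast at or above 50%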;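 further: temperature-sensitive mutant grown at 25 °C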
NLRP3 yeast inh: inhibitors of NALP3 inflammasome in yeast. Yeast reconstituted NLRP3/ASC/caspase-1, beta-gal luminescence, 24 h. inhibition, % at 10 µM. hit rate 0.39% among 330,000;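 active means inhibition of 50% or more; inactive means inhibition below 50%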
TIM10 inh: growth inhibitors of TIM10 yeast strain; S. cerevisiae TIM10 strain growth, BacTiter-Glo luminescence, 24 h; inhibition, % at 10 µM; hit rate 1.4% among 330,000;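 active means inhibition of 40% or more at the single tested concentration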;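 further: wild-type TIM10 isogenic control strain grown at permissive 25 °C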
Numbers stand for hits; 0 = inactive; - = no result shown. This is a sample that favours compounds with a hit; in the whole collection about 4% have one here.

SMILES | NALP1 yeast inh | tim10-1 inh | tim23-1 inh | NLRP3 yeast inh | TIM10 inh
Oc1c(CN2CCCCC2)cc(Br)c2cccnc12 | 58 | 0 | 0 | 0 | 0
CC(C)n1c(O)c(N=NC(=O)Cc2csc(N3CCOCC3)n2)c2ccccc21 | 0 | 0 | 0 | 0 | 0
Cc1ccccc1NC(=O)Cc1nnc(N)s1 | 0 | 0 | 0 | 0 | 0
CC(=O)c1ccc(NC(=O)COC(=O)CC2CC3CCC2C3)cc1 (centres undefined) | - | 0 | 0 | 0 | 0
N#Cc1cn(Cc2ccccc2)c2ccccc12 | 27 | 0 | 0 | 0 | 0
c1ccc(CCNc2c3c(nc4ncnn24)CCC3)cc1 | 25 | 0 | 0 | 0 | 0
Cn1c(=O)c2c(n3cnnc13)-c1ccccc1CC21CCCC1 | 0 | 0 | 0 | 0 | 0
CC1=C(C(=O)OCC2CCCO2)C(c2ccc(F)cc2)NC(=O)N1 (centres undefined) | 41 | 0 | 0 | 0 | 0
COc1cccc(C2CC(=O)Nc3cc4c(cc32)CCC4)c1 (centres undefined) | 0 | 0 | 0 | 0 | 0
N=c1n(CCN2CCCCC2)c2ccccc2n1CC(O)c1ccc(Cl)c(Cl)c1 (centres undefined) | 43 | 0 | 0 | 0 | 0
CCOC(=O)c1ccc(N2Cc3ccccc3C2=N)cc1 | 40 | 0 | 0 | 0 | 0
COc1ccc(C2NCCc3c2[nH]c2ccccc32)cc1CSc1nc2ccccc2s1 (centres undefined) | 57 | - | - | - | -
COc1cc(C)c(S(=O)(=O)N2CCOCC2)cc1C | 0 | 0 | 0 | 0 | 0
Cc1cc(/C=C(\C#N)C(=O)NCc2ccco2)c(C)[nH]1 | 0 | 0 | 0 | 0 | 0
COc1ccc(C(C)NC(=S)NC2CCCC2)cc1OC (centres undefined) | 0 | 0 | 0 | 0 | 0
CN(C)C(CNC(=O)c1ccc(C(F)(F)F)cc1)c1ccco1 (centres undefined) | 0 | 0 | 0 | 0 | 0
COc1cc(CC(=O)OCC(=O)N2C(C)CCCC2C)cc(OC)c1OC (centres undefined) | 0 | 0 | 0 | 0 | 0
CC(C)(C)c1ccc(OCCCC(=O)NC2=NCCS2)cc1 | 36 | 0 | 0 | 0 | 0
Brc1ccc(-c2nnc3ccc(N4CCN(c5ccccc5)CC4)nn23)cc1 | 30 | 0 | 0 | 0 | 0
CC(C)CN(C(=O)CCCSc1nc2ccccc2[nH]1)c1c(N)n(Cc2ccccc2)c(=O)[nH]c1=O | - | 0 | 0 | 0 | 0
C=C(C)Cc1c(C)c(C#N)c2nc3ccccc3n2c1NCCCN(C)C | 0 | 0 | 0 | 0 | 0
NC(=O)C1CCN(C(=O)c2cccc(S(=O)(=O)N3CCCC3)c2)CC1 | - | 0 | 0 | 0 | 0
COc1ccc(Br)cc1/C(C)=N/NC1=NCCN1 | 0 | 0 | 0 | 0 | 0
Cc1ccc(NC(=S)NCCc2ccc(F)cc2)c(C)c1 | 0 | 0 | 0 | 0 | 0
CCCCCOc1ccc(Br)cc1/C(C)=N/NC1=NCCN1 | 83 | 0 | 0 | 0 | 0
SMILES | NALP1 yeast inh | tim10-1 inh | tim23-1 inh | NLRP3 yeast inh | TIM10 inh
COC(=O)CCC(=O)NC(=S)Nc1cc(Cl)ccc1Cl | 42 | 0 | 0 | 0 | 0
COc1cc(C(=O)NNC(=O)COc2ccc(Cl)cc2)ccc1OCC(=O)N1CCOCC1 | - | 0 | 0 | 0 | 0
CCOc1ccc2nc(N3CCCC(C(=O)N4CCN(CC)CC4)C3)sc2c1 (centres undefined) | 34 | 0 | 0 | 0 | 0
Cc1nc2sccn2c(=O)c1S(=O)(=O)N1CCN(c2ccc(F)cc2)CC1 | 0 | 0 | 0 | 0 | 0
CCOCCCN(C(=O)CNC(=O)c1ccco1)C(C(=O)NC1CCCC1)c1cccc(OC)c1 (centres undefined) | 0 | 0 | 0 | 0 | 0
COc1ccc(OCCCN(C)Cc2ccccc2)cc1 | 38 | 0 | 0 | 0 | 0
CCn1c2ccccc2n2c(=O)c(=O)n(CC(=O)Nc3ccc(C(C)C)cc3)nc12 | 0 | 0 | 0 | 0 | 0
Cc1ccc(C)c(NC(=O)CCN2CC(C)CC(C)C2)c1 (centres undefined) | 38 | 0 | 0 | 0 | 0
Cc1cc(C)n2nc3ccccc3c2n1 | 25 | 0 | 0 | 0 | 0
COc1ccccc1N1CCN(C(=O)CCN2C(=O)c3cccc4cccc(c34)C2=O)CC1 | 45 | 0 | 0 | 0 | 0
Cc1cc(NC(=O)c2ccc(Cl)cc2)c(C)cc1O | 0 | 0 | 0 | 0 | 0
Cc1noc(C)c1S(=O)(=O)Nc1ccc2c(c1)C(=O)N([C@H](C)CO)C[C@H](C)[C@@H](CN(C)Cc1ccc(C(=O)O)cc1)O2 | - | 0 | 0 | 0 | 0
CC(C)c1ccc(N=C2NN=C(c3cccs3)CS2)cc1 | 38 | 0 | 0 | 0 | 0
Cc1ccc(NC(=S)N(CCN(C)C)Cc2cc3cc(C)ccc3[nH]c2=O)cc1 | 18 | 0 | 0 | 0 | 0
